Assay [1] concerns PRMT1 (protein arginine N-methyltransferase 1). Nature of the assay: PRMT1 binders on small-molecule microarrays, primary screen, biochemical, small-molecule microarray, 635 nm fluorescence (AID 1088).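 Also: binding of Prmt1 protein to compounds spotted on small-molecule microarray slides.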 The conditions noted are these: small-molecule microarray binding, higher = more signal.
The nature of assay [2]: yeast growth modulation, basal conditions, primary screen, YJM789 clinical isolate, OD600, 24 h (AID 1089).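 Also: growth of clinical yeast isolate S. cerevisiae YJM 789 seeded 1000 cells per well; test concentration not given here.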 To be noted: S. cerevisiae YJM789 growth, higher = more signal, called active from +8 up or from −8 down.
Assay [3] is described as follows: fission yeast growth modulation, primary screen, strain 972, OD600, 24 h, no modulator (AID 1090).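 Also: basal condition with compound alone and no growth modifier present; test concentration not given here.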 To be noted: S. pombe 972 growth, higher = more signal, called active from +8 up or from −8 down.
Assay [4] can be described thus: S. cerevisiae growth modulation with rapamycin, primary screen, strain BY4716, OD600, 96 h (AID 1091). Also: test concentration not given here. The conditions noted are these: higher = more signal, called active from +8 up or from −8 down.
Assay [5] concerns the target Torsin-1A-interacting protein 2 (Homo sapiens) (UniProt Q8NFQ8). Nature of the assay: LULL1 binders on small-molecule microarray, primary screen, cell lysate, human LULL1 lysate, 635/667 nm fluorescence (AID 1092).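 Also: probe is lysate of COS7 cells overexpressing human LULL1; score merges per-feature 667 nm fluorescence with signal-to-noise.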 The conditions noted are these: hLULL1 lysate binding, 635 nm fluorescence, higher = more signal.
The nature of assay [6]: E. coli growth modulation, two-sided OD650, primary screen, E. coli filamentation project, strain DRC41, 24 h (AID 1093).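 Also: MC1000 strain lacking acrAB efflux and sulA so SOS filamentation is blocked; test concentration not given here.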 The conditions noted are these: OD650, 24 h, higher = more signal, called active from +8 up or from −8 down.
A short description of assay [7]: small-molecule microarray binders of probe aLefty2, primary screen, biochemical, biotinylated probe, 635/667 nm fluorescence (AID 1094).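 Also: score merges spot fluorescence near 667 nm with spot signal-to-noise ratio.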 To be noted: higher = more signal.
The subject of assay [8] is Noggin (protein binding on small-molecule microarray). Nature of the assay: Noggin binders on small-molecule microarray, primary screen, biochemical, 635/667 nm fluorescence (AID 1095).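 Also: score merges 667 nm feature fluorescence with signal to noise over triplicate slides.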 The conditions noted are these: 635 nm fluorescence, higher = more signal.
Assay [9] addresses Neurogenic locus notch homolog protein 3 (Homo sapiens) (UniProt Q9UM47). Nature of the assay: NOTCH3 binders on small-molecule microarray, primary screen, biochemical, 635/667 nm fluorescence (AID 1096). To be noted: NOTCH3 binding, 635 nm fluorescence, higher = more signal.
A short description of assay [10]: small-molecule microarray binders of probe aEGFR, primary screen, biochemical, biotinylated probe, 635/667 nm fluorescence (AID 1097).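 Also: probe is a biotinylated anti-EGFR antibody binding compounds printed on slides; score combines fluorescence near 667 nm and signal to noise of each spot.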 The conditions noted are these: higher = more signal.

The source made the active and inactive calls.

Sequence of Torsin-1A-interacting protein 2 (Homo sapiens) (Q8NFQ8 whole entry, looked up): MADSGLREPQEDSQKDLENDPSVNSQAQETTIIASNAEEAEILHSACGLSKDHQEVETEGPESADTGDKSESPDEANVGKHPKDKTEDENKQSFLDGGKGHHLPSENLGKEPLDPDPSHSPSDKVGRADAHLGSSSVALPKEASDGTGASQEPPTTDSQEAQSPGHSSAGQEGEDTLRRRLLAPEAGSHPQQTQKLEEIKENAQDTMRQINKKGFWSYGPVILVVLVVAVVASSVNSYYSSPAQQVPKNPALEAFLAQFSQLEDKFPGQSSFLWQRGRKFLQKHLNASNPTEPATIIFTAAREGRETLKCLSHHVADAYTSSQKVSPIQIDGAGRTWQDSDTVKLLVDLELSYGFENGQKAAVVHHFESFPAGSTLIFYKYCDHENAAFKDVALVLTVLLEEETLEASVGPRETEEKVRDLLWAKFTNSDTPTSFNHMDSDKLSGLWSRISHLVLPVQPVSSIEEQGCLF
Sequence of Neurogenic locus notch homolog protein 3 (Homo sapiens) (Q9UM47 whole entry, looked up): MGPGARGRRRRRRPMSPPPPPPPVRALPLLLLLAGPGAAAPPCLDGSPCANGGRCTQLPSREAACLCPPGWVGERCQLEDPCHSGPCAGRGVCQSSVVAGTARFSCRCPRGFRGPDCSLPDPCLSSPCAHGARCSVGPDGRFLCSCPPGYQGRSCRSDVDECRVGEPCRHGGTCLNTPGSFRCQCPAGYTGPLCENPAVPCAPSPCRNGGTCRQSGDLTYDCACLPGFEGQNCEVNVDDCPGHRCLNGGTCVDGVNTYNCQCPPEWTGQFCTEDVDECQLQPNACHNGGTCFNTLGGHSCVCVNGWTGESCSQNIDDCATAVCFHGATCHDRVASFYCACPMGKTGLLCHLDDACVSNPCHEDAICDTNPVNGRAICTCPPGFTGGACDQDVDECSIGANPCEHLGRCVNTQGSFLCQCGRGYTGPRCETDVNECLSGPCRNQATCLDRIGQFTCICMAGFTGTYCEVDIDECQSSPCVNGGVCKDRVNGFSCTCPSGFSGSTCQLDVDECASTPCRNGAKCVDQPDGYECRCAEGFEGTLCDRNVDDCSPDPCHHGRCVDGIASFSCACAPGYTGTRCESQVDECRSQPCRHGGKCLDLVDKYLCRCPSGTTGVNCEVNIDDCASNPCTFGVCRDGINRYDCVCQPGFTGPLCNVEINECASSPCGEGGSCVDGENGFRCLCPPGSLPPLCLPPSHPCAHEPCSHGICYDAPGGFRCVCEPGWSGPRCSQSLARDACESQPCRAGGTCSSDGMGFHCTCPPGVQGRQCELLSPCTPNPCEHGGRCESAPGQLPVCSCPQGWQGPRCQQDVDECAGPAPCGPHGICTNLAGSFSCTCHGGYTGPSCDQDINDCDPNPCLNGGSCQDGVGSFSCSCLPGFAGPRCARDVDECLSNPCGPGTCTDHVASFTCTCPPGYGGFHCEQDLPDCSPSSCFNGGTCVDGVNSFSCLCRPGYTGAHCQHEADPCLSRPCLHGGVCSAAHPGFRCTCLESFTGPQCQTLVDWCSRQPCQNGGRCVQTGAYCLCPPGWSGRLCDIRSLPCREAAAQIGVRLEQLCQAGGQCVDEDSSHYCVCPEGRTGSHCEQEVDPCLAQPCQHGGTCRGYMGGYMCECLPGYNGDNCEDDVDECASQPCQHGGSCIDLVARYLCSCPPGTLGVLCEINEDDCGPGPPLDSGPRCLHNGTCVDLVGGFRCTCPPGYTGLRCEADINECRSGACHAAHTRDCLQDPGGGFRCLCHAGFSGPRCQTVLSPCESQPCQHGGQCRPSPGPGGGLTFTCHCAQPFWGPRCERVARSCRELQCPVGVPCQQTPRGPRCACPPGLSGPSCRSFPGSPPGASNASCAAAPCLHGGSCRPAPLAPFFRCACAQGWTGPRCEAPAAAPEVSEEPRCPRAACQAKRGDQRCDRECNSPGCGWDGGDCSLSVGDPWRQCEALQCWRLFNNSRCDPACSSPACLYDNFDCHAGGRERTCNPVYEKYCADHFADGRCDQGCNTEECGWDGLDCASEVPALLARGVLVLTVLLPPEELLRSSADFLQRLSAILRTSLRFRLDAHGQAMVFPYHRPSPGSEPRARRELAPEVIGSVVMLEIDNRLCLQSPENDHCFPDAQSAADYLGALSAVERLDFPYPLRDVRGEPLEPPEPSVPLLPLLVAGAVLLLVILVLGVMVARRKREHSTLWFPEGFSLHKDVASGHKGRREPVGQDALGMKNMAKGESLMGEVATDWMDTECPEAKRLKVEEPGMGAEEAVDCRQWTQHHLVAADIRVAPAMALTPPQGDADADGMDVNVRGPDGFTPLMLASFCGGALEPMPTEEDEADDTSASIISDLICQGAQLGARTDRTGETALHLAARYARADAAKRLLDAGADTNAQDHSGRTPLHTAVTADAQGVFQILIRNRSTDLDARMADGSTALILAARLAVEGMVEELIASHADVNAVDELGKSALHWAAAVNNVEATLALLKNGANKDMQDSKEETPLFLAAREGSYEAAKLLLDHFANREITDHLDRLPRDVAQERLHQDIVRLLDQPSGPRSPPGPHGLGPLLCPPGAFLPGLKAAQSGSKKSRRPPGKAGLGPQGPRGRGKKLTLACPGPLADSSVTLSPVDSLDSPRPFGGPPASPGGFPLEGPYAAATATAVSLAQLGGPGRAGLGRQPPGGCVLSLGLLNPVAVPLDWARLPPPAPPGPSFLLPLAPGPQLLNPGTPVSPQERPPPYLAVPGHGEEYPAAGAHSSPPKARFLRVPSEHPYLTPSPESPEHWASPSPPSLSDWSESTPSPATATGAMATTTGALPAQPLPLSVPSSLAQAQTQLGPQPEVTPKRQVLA

`O=C1OCCC/C=C\[C@H]2OC34C=CCN(Cc5ccccc5)C(=O)[C@H]3N(CCO)C(=O)[C@@H]4C12` (stereo not given in full): the composite z-score was 0.216 in assay [1]; 2.22 in [5]; 0.235 in assay [7]; -0.353 in assay [8]; 0.0094 in assay [9]; 0.0618 in [10]. In addition, the z-score was -0.27 (inactive) in assay [2], -1.72 (inactive) in [3], -0.462 (inactive) in assay [4] and 2.29 (inactive) in [6].
As for `CCCCN1CC=CC23O[C@@H]4/C=C\CCCOC(=O)C4[C@H]2C(=O)N(CCCCCCO)[C@@H]3C1=O` (stereo not given in full), the composite z-score in assay [1] was 0.988; in [5] it was 3.56; in assay [7], -0.19; in assay [8] it was -0.676; in assay [9], -0.0185; in assay [10], -0.262. Moreover, the z-score is -0.917 (inactive) in assay [2], -0.818 (inactive) in [3], -0.771 (inactive) in assay [4] and 1.79 (inactive) in assay [6].
Consider `COc1ccc([Si](C)(C)[C@@H]2[C@@H](CC(=O)N(CCO)Cc3ccccc3)O[C@]3(C(=O)N(Cc4cccc(I)c4)c4ccccc43)[C@H]2C)cc1`, for which the composite z-score in assay [1] is 1.46; in assay [5], 0.444; in assay [7] it was 0.0553; in assay [8], 1.51; in assay [9], 1.07; in assay [10], 0.0102. In addition, the z-score in assay [2] is -0.0171 (inactive); in assay [3], 1.27 (inactive); in assay [4], 3.46 (inactive); in assay [6], 0.645 (inactive).
With `O=C(CS)NCCCCCCNC(=O)[C@H]1C[C@H]2C(=O)NCC(=O)N2[C@H]1c1cccc(OCCO)c1`, the composite z-score is 0.863 in assay [1]; 2.47 in [5]; 0.0657 in [7]; 0.6 in assay [8]; 0.471 in [9]; -0.0612 in assay [10]. Besides, the z-score in [2] is -0.573 (inactive); in assay [3], -0.372 (inactive); in [4] it was 0.585 (inactive); in assay [6] it was 1.25 (inactive).
Turning to `COCCCNC(=O)[C@]1(Cc2ccccc2N=[N+]=[N-])N=C(c2ccc(OCCCO)cc2)O[C@@H]1c1ccccc1`, the composite z-score in assay [1] is 1.46; in assay [5], 3.23; in [7], 0.692; in [8] it was -0.0042; in assay [9] it was 0.901; in assay [10] it was 0.377. In addition, the z-score in [2] was -1.51 (inactive); in assay [3], -0.982 (inactive); in [4], 2.48 (inactive); in assay [6], 1.1 (inactive).
In the case of `C=CCC(OC(C)=O)[C@@H]1[C@@H](N(Cc2ccc(-c3ccccc3)cc2)C(=O)Cc2ccc(OC)cc2)c2cc(OCCCO)ccc2N1C(=O)c1ccc2ccccc2c1` (stereo not given in full), the composite z-score in [1] was 0.238; in assay [5] it was 0.622; in [7], -0.154; in assay [8], 0.138; in [9], 0.0678; in [10] it was -0.17. The z-score is -0.675 (inactive) in assay [2], 0.121 (inactive) in assay [3], -0.193 (inactive) in assay [4] and -0.584 (inactive) in assay [6].
With `O=C1O[C@H](c2ccccc2)[C@H](c2ccccc2)N2[C@H]1[C@@H](C(=O)Nc1nc3ccccc3s1)[C@]1(C(=O)Nc3ccccc31)[C@H]2c1ccccc1OCCO`, the composite z-score was 1.5 in assay [1]; 3.09 in assay [5]; 0.229 in assay [7]; 0.712 in [8]; 0.595 in [9]; -0.0828 in assay [10]. The z-score in assay [2] is 1.91 (inactive); in assay [3], 2.2 (inactive); in [4], 3.94 (inactive); in assay [6], 0.732 (inactive).
As for `O=C(NC1CC1)[C@@H]1c2ccccc2C(=O)N(C2CCCCC2)[C@H]1c1ccc(CO)cc1`, the composite z-score in assay [1] is 0.384; in assay [5] it was 2.76; in assay [7], 0.322; in assay [8] it was -0.923; in assay [9] it was 0.25; in [10], 0.595. Further, the z-score in [2] is 0.116 (inactive); in [3], -0.0911 (inactive); in assay [4] it was 0.0861 (inactive); in [6], 0.398 (inactive).
Consider `COCCOC(=O)N1C(=O)[C@@]2(c3cc(C#CCC(C(=O)OC)C(=O)OC)ccc31)[C@H](C(N)=O)[C@H]1C(=O)O[C@H](c3ccccc3)[C@H](c3ccccc3)N1[C@@H]2c1ccccc1OCCO`, for which the composite z-score was 1.55 in assay [1]; 1.89 in assay [5]; -0.204 in assay [7]; 1.56 in assay [8]; 1.06 in [9]; -0.0661 in assay [10]. Besides, the z-score in [2] was -2.36 (inactive); in assay [3] it was -1.12 (inactive); in [4] it was 2.65 (inactive); in [6], 0.533 (inactive).
As for `CCOC(=O)C1=C[C@@H](C(C)(C)C)N(S(=O)(=O)c2ccc(C)cc2)[C@H]1c1ccc(OC)cc1`, the composite z-score in assay [1] was 1.55; in assay [5], 3.07; in assay [7], -0.0865; in assay [8], 1.18; in assay [9] it was 1.09; in assay [10] it was 0.0301. Besides, the z-score in assay [2] was 0.443 (inactive); in [3] it was 2.17 (inactive); in assay [4], 1.54 (inactive); in assay [6], 0.1 (inactive).
With `CC(CO)N1C(=O)[C@@H]2[C@H]3C(=O)OCC=C[C@H]3OC23C=CCN(c2ccc4ccccc4c2)C(=O)[C@@H]13` (stereo not given in full), the composite z-score in assay [1] is -0.534; in [5], -1.16; in assay [7], 0.111; in assay [8], -1.89; in assay [9], -1.4; in assay [10], -0.301. For the same compound, the z-score was -0.112 (inactive) in assay [2], -0.688 (inactive) in assay [3], -0.128 (inactive) in assay [4] and -0.594 (inactive) in assay [6].
Consider `CC(C)(C)OC(=O)N1[C@@H](C=C(Br)Br)COC1(C)C`, for which the composite z-score in assay [1] is 0.656; in assay [5], 0.546; in [7], -0.0815; in assay [8] it was 0.462; in assay [9] it was 0.668; in assay [10], -0.0954. Besides, the z-score was -2.93 (inactive) in assay [2], -6.61 (inactive) in assay [3], -1.27 (inactive) in assay [4] and 1.74 (inactive) in [6].
In the case of `C#CCN(C(=O)OC(C)(C)C)[C@H](CO)c1ccccc1`, the composite z-score in assay [1] was 0.738; in [5] it was 0.444; in assay [7] it was -0.235; in assay [8], 0.582; in [9], 0.524; in assay [10] it was -0.198. For the same compound, the z-score in assay [2] is -0.365 (inactive); in assay [3], -2.99 (inactive); in assay [4], 0.368 (inactive); in assay [6], -0.223 (inactive).
Regarding `COC(=O)[C@@]1(Cc2ccccc2)[C@H]2c3cc(C(=O)N(C)C)n(Cc4ccc(Cl)c(C(F)(F)F)c4)c3C[C@H]2CN1C(=O)c1ccccc1`, the composite z-score in assay [1] was 0.813; in [5], 2.74; in assay [7], 0.146; in [8] it was 1.59; in assay [9], 1.01; in assay [10], 0.0926. The z-score in assay [2] was 1.01 (inactive); in [3] it was 1.45 (inactive); in assay [4], 3.56 (inactive); in assay [6], -1.12 (inactive).

The values above are taken from PubChem BioAssay.
